Screening results from PubChem.
The list is a sample of the results.
aSyn UTR act – Activators working through SNCA 5'UTR binding (MLPCN). activity score, % (tested at 7.5 µM), hits read low. alpha-synuclein 5'UTR reporter, activators screen. 7.1% of 300,000 active. AID 1814; in the data active = activity score below about -60%
Large screens that a line does not name were inactive.

Cc1cc(Cl)cc2c(N=Nc3ccccc3C(=O)O)c(O)[nH]c12	aSyn UTR act -68
Cc1cc(OCc2cc(C(=O)N(C)C3CCOC3)no2)cc(C)c1Cl (stereo not drawn)	aSyn UTR act -107
CC(=O)Nc1ccc(-c2csc(Nc3cccc(C)n3)n2)cc1	aSyn UTR act -181.7
COc1ccc(C(=O)Nc2nccs2)cc1	aSyn UTR act -120
CCc1cc2cc(C(=O)Nc3ccc(F)cc3)sc2s1	aSyn UTR act -150
CC(C)c1ccc(/C=N/NC(=O)CCNC(=O)c2ccccc2)cc1	aSyn UTR act -63.2
c1cncc(-c2nc(NCCCn3ccnc3)c3ccccc3n2)c1	aSyn UTR act -66
Cc1ccccc1NC(=O)OCc1ccccc1	aSyn UTR act -84.4
O=C(O)c1ccc(N=NNc2cccc([N+](=O)[O-])c2)cc1	aSyn UTR act -107
Cc1ccnc(SCC(=O)c2ccc(Br)cc2)c1C#N	aSyn UTR act -198
O=C1C=C(c2cccs2)C[C@H](c2ccccc2)[C@H]1n1nnc([N+](=O)[O-])n1	none
O=C(Cc1ccccc1)Nc1nnc(-c2cccs2)s1	aSyn UTR act -142
CN1CCc2nc(NC(=O)c3cccc(OC(F)F)c3)sc2C1	aSyn UTR act -67
CCN(CC)c1ccc(NC(=O)/C=C\c2ccccc2Cl)cc1	aSyn UTR act -190
CC(C)CCn1c(SCCc2ccccc2)nc2c1c(=O)[nH]c(=O)n2C	none
Cc1cc(NCc2ccccn2)ccc1Br	aSyn UTR act -198.1
O=C(/C=C/c1c(F)cccc1Cl)c1ccc(O)cc1	aSyn UTR act -115
CC1CCCN(C(=O)Cn2nnc(-c3ccccc3F)n2)C1 (stereo not drawn)	aSyn UTR act -103
O=C(Nc1ccc(F)cc1F)Nc1ccc(F)cc1F	aSyn UTR act -87
CCC(=O)Nc1nc(-c2ccc3c(c2)OCCO3)cs1	aSyn UTR act -136
CC(C)CC(NC(=O)C1CCC(C)CC1)C(=O)Nc1ccc2c(c1)OCCO2 (stereo not drawn)	aSyn UTR act -61.9
Cc1nc2ccc(-c3nc4ccccc4o3)cc2[nH]1	aSyn UTR act -73
CCOC(=O)C1CCCN(C(=O)c2ccc3oc(CCc4ccccc4)nc3c2)C1 (stereo not drawn)	aSyn UTR act -72.2
CCCC(C)NC(=O)c1cccc(Oc2ccccc2)c1 (stereo not drawn)	aSyn UTR act -64
CC(C)Oc1cccc(C(=O)C2CCCN(C(=O)CCc3cnn(C)c3)C2)c1 (stereo not drawn)	aSyn UTR act -77.0
O=C(/C=C/c1c(F)cccc1Cl)Nc1cccnc1	aSyn UTR act -111.3
COc1ccc(-c2nc3ccccc3n2OC(C)C(=O)O)cc1 (stereo not drawn)	aSyn UTR act -196
COc1ccc(C(=O)Nc2ccc(N3CCN(C)CC3)cc2)cc1OC	aSyn UTR act -82.1
C/C(=N/Nc1ccccc1[N+](=O)[O-])c1ccc(C)c([N+](=O)[O-])c1	aSyn UTR act -165.7
Cc1occc1C(=O)Nc1sc2c(c1C(N)=O)CCCCC2	aSyn UTR act -176
Cc1cc(OCC(=O)N(C)C2CCCCC2)cc(C)c1Cl	aSyn UTR act -68
C=CCN=c1scc(C)n1/N=C/c1ccc(O)c(O)c1	aSyn UTR act -156
O=C(Nc1ccccc1Cl)c1ccn[nH]1	aSyn UTR act -89.6
CCOC(=O)C1=C(C)C/C(=N\NC(=O)c2ccccc2O)CC1	aSyn UTR act -79
Nc1cc(Nc2ccc(Br)cc2)nc(N)n1	aSyn UTR act -149.4
O=C(Nc1cccc(-c2nc3cc(Cl)ccc3o2)c1)C1CCCO1 (stereo not drawn)	aSyn UTR act -72
N/C(=N\OC(=O)c1ccco1)c1ccccc1	aSyn UTR act -275
COc1ccc(-c2nc3ccccn3c2C=O)cc1	aSyn UTR act -110
O=C(Nc1ccccc1F)c1ccc2nc(N3C(=O)CCC3=O)sc2c1	aSyn UTR act -117.2
O=C1/C(=C/c2ccccn2)SC(=S)N1CCc1ccccc1	aSyn UTR act -159
O=C(Nc1ccccn1)c1ccc2c(c1)S(=O)(=O)c1ccccc1C2=O	aSyn UTR act -89.8
O=C(CSc1nnc(-c2ccccc2F)o1)N1CCCC1	aSyn UTR act -76.2
Cc1nc(-c2ccc(NC(=O)C3CC3)cc2)cs1	aSyn UTR act -160.5
C(=C\c1cccc2ccccc12)/c1nnc(-c2cccs2)o1	aSyn UTR act -69
CCCCc1nnc(NC(=O)C2=COCCO2)s1	aSyn UTR act -64.1
O=C(/C=C/c1cccnc1)c1ccc(NC(=O)c2cccc(Br)c2)cc1	aSyn UTR act -103.2
O=C(CCC(=O)c1cccs1)c1cccs1	aSyn UTR act -69
O=C(CCN1C(=O)/C(=C/C=C/c2ccccc2)SC1=S)Nc1nc2ccccc2s1	aSyn UTR act -61.7
CC#CC(=O)N1CCC(C(=O)Nc2ccc(Oc3ccccc3)nc2)CC1	aSyn UTR act -175.2
O=C(Cc1ccc(Cl)cc1)N1CCc2ccccc2C1	aSyn UTR act -160.0
Cc1ccc(C(=O)Nc2ccccc2C(=O)NC(C(=O)O)C(C)C)cc1 (stereo not drawn)	aSyn UTR act -68.5
CNC(=O)c1cc(C(=O)c2ccc(Cl)cc2)c[nH]1	aSyn UTR act -64
C=CCNc1nc(-c2ccc3c(c2)OCCO3)cs1	aSyn UTR act -134
CC(=O)C1=C(C)OC(N)=C(C#N)C1c1cc([N+](=O)[O-])ccc1Cl (stereo not drawn)	aSyn UTR act -69.0
CC(C)(C)C1CCc2sc(-c3nnc(CCl)o3)cc2C1 (stereo not drawn)	aSyn UTR act -64
CCOC(=O)c1cccc(NC(=O)c2cnc3ccccc3n2)c1	aSyn UTR act -106
O=C(Nc1ccc(F)cc1F)c1cc2nc3c(c(C(F)(F)F)n2n1)CCCC3	aSyn UTR act -78.8
CC(C)(C)c1ccc(Cn2cnc(-c3ccc([N+](=O)[O-])cc3)c2)cc1	aSyn UTR act -119
CC(=O)Cc1nsc(Nc2ccc3c(c2)OCCO3)n1	aSyn UTR act -125
COc1ccc(C2C(O)C(c3c[nH]c4ccccc34)=NN2C(=O)CCl)cc1 (stereo not drawn)	none
Cc1nonc1C1CCCN1C(=O)c1cc(COc2ccc(F)cc2F)on1 (stereo not drawn)	aSyn UTR act -126
O=[N+]([O-])c1cccnc1Oc1ccc(OCc2ccccc2)cc1	aSyn UTR act -78.7
CCOC(=O)c1cc(-c2ccc(N)cc2)sc1N	aSyn UTR act -76
CC(C)(C)OC(=O)N/N=C\c1ccc(OC(=O)c2ccco2)cc1	aSyn UTR act -84.4
CCC(C)(C)c1nnc(NC(=O)c2cccc([N+](=O)[O-])c2)s1	aSyn UTR act -147
O=C(CSc1nnc(-c2ccc(C(F)(F)F)cn2)o1)Nc1cccc(Cl)c1	aSyn UTR act -191.8
Nc1cc(N)nc(SCc2ccccc2)n1	aSyn UTR act -110.3
C=C(C)CNC(=S)N/N=C(\C)c1ccc(Cl)s1	aSyn UTR act -70
COc1ccc(/C=C2\SC(=O)N(CCC(=O)N(C)C3CCS(=O)(=O)C3)C2=O)cc1 (stereo not drawn)	aSyn UTR act -83.9
O=C(NC(=O)c1ccccc1)NC1(C(F)(F)F)OCCO1	aSyn UTR act -113
CC(=O)N1CCc2cc(S(=O)(=O)NCCC(=O)Nc3ccc4c(c3)OCCO4)ccc21	aSyn UTR act -176
COCC(=O)Nc1nnc(-c2cccs2)s1	aSyn UTR act -70
C=CCN(C(=O)C1=NN(C2CCS(=O)(=O)C2)C(=O)CC1)c1nc(-c2ccc([N+](=O)[O-])cc2)cs1 (stereo not drawn)	aSyn UTR act -134.7
C/C(=N\Nc1ccc2nncn2n1)c1ccccn1	none
NC(N)=N/N=C/c1ccc(OCc2ccc(Cl)cc2)cc1	aSyn UTR act -66
O=C(Nc1nc2ccccc2[nH]1)c1cccc(Cl)c1	aSyn UTR act -151.1
CCCOc1ccccc1C1CC(=O)Nc2cc3c(cc21)OCCO3 (stereo not drawn)	none
CC1Cc2ccccc2N1C(=O)CSc1ncc(-c2ccc(F)cc2)n1C (stereo not drawn)	aSyn UTR act -125.6
CCN(CC)c1ccc(N=Cc2ccc([N+](=O)[O-])o2)cc1	aSyn UTR act -79.8
Clc1ccc(SCc2cn3cccnc3n2)cc1	aSyn UTR act -64
COC(=O)c1ccc(N=NN2CCCCC2)cc1	aSyn UTR act -102
Cc1ccc(C2CCN(C(=O)Nc3ccccc3)C2)cc1 (stereo not drawn)	aSyn UTR act -151
Cc1ccc(NC(=O)/C(CN(C)C)=N\O)cc1	aSyn UTR act -88.5
